Inconclusive results are not listed. A number with no mark means an inactive call. Activity calls are given as the source filed them. Calls follow the shape of the dose curve; as a rule, active = well fitted curve in the direction sought with a large enough effect; inconclusive = small, poorly fitted or top-dose-only effect, or another doubt; inactive = no such curve, though single readings can be large; an effect the other way counts as inactive or inconclusive.
Assay: qHTS for activators of Nrf2/ARE signaling pathway screened against the NCATS CANVASS Library (AID 1347391); also: nearly all actives have a fitted effect of over 60% in size; also: potency is read from the fitted curve at half-maximal effect; as to activation: 0% is about no effect
Conditions: ARE-bla HepG2, beta-lactamase reporter, 16 h; series mostly up to 46.1 µM; activation: at the top concentration
How it was run: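 HepG2 ARE-bla; cpd 11-pt qHTS, 16 h 37C/5% CO2; CCF4 substrate 2 h RT; read ex 405 / em 460 + 530 nm. Viability by CellTiter-Glo luminescence, 30 min RT.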

Compound	activation [%]	Potency
CC[C@@H]1[C@H](C)[C@H](c2cc(OC)c(OC)cc2OC)[C@@H](C)[C@H](c2cc(OC)c(OC)cc2OC)[C@]12C=C(OC)C(=O)C=C2OC	-38.9	
C[C@H]1CCC2(OC1)O[C@H]1C[C@H]3[C@@H]4CC(=O)[C@]5(O)C[C@H](O)CC[C@@]5(C)[C@H]4CC[C@@]3(C)[C@H]1[C@H]2C (stereo not given in full)		2090 nM (active)
C=C1C[C@H]2O[C@@H]3[C@@H]4[C@H](CC[C@@](C)(O)[C@@H]42)[C@H](C)COC3(C)[C@@H](OC(=O)CCCCCCC)CC1=O (stereo not given in full)	12	

Assay: qHTS for activators of dead-cell proteases activity screened against the NCATS CANVASS Library (AID 1347392);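 also: luminescence from protease leaking out of membrane-damaged cells cleaving impermeant substrate; 0% is about no effect; rising signal means more cytotoxicity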
Conditions: HepG2 cytotoxicity, dead-cell protease luminescence, 5 h; series mostly up to 46.1 µM; activation (cytotoxicity): at the top concentration
How it was run: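 HepG2, 2000 cells/well, 18 h attach; cpd 11-pt, 5 h 37C 5% CO2; CytoTox-Glo (AAF-aminoluciferin) 15 min RT; luminescence read.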

Compound	activation (cytotoxicity)	Potency
O[C@H]1C=C2[C@H]3CN(Cc4cc5c(cc43)OCO5)[C@H]2C[C@@H]1O	3.83%	
CC[C@@H](c1cc(OC)c(OC)cc1OC)[C@H](C)[C@@H](/C(C)=C/c1cc(OC)c(OC)cc1OC)c1cc(OC)c(OC)cc1OC		inactive
C/C=C/c1cc2c(c(=O)o1)C(=O)[C@@H](O)[C@H](C)O2	-0.945%	
CN1CCc2cc3c(c4c2C1(C)C(=O)c1cc(O)ccc1-4)OCO3 (stereo not given)	-3%	
COc1cc2c(cc1OC)[C@@H](c1ccc3c(c1)OCO3)C(C)[C@@H](C)C2=O (stereo not given in full)	-0.0729%	
CC(C)[C@@H]1CC(=O)c2coc3c2[C@H]1C[C@@H](C)C3=O	-0.711%	
COc1cc2oc3ccccc3c(=O)c2cc1OC	-11.5% [at 91.4 µM]	
COC(=O)[C@@]1(C)CCC[C@]2(C)c3cc(OC)ccc3CC[C@@H]12	-0.751%	
COc1cc2ccc(=O)oc2c(O)c1O[C@@H]1O[C@H](CO)[C@@H](O)[C@H](O)[C@H]1O	-1.05% [at 27.5 µM]	
CC[C@H]1[C@@H](C)[C@@H](c2cc(OC)c(OC)cc2OC)[C@H](C)[C@@H](c2cc(OC)c(OC)cc2OC)[C@@]12C=C(OC)C(=O)C=C2OC	9.01%	
O=C1CCC(=O)N(O)CCCCCNC(=O)CCC(=O)N(O)CCCCCNC(=O)CCC(=O)N(O)CCCCCN1	1.03%	
C=C1C[C@H]2O[C@@H]3[C@@H]4[C@H](CC[C@@](C)(O)[C@@H]42)[C@H](C)COC3(C)[C@@H](OC(=O)CCCCCCC)C[C@H]1O (stereo not given in full)	-2.85%	
CC1=C(C)C(=O)OC(C(C)C2(O)CCC3C4C5OC5C5(O)CC=CC(=O)C5(C)C4CCC32C)C1 (stereo not given)	2%	
C[C@H](CCC(O)C(C)(O)CO)[C@@]1(O)CC[C@@]2(C)C3=C(CC[C@@]21C)[C@@]1(C)CCC(OC(=O)CCC(=O)O)C(C)(C)[C@@H]1CC3 (stereo not given in full)	1.15%	
COc1cc(C2C3=C(Cc4cc5c(cc42)OCO5)C(=O)OC3)cc(OC)c1OC (stereo not given)	10.8%	
CO[C@@H]1[C@H](O)[C@@H](C)O[C@@H](OC[C@@H]2C(C)OC(=O)/C=C/[C@H](C)C(O[C@@H]3O[C@H](C)CC4(OC(=O)O[C@@H]4C)C3O)[C@@H](C)CC(C)C(=O)/C=C/[C@H]3OC23)[C@@H]1OC (stereo not given in full)	3.48%	
C=C[C@@](C)(O)CC[C@@H]1[C@@]2(C)CCCC(C)(C)[C@@H]2CC[C@@]1(C)O	2.66%	
COc1ccc([C@@H]2c3cc4c(cc3C(=O)[C@H](C)C2C)OCO4)cc1OC (stereo not given in full)	-0.981%	
C/C(=C\[C@H](C)C(=O)C[C@H](O)CC1CC(=O)NC(=O)C1)[C@@H]1OC(=O)CCCC/C=C/[C@@H](O)C[C@@H]1C	-0.177%	
CC1=C[C@H]2[C@H]3C(=O)C(c4ccc(O)cc4)=C[C@@]3(c3ccc(O)cc3)[C@@H]1C(=O)[C@]2(C)O	2.95%	
C=C1C(=O)O[C@H]2[C@H]1CCC(C)=C1CC[C@@](C)(O)[C@@H]12	2.7%	
C/C(=C\[C@H](C)C(=O)/C=C/CC1CC(=O)NC(=O)C1)[C@@H]1OC(=O)CCCC/C=C/[C@H](O)[C@@H](O)[C@@H]1C	2.54%	
C[C@H](c1cnc(N)[nH]1)c1ccc(O)c2[nH]cc(-c3cnc(-c4c[nH]c5ccccc45)c(=O)[nH]3)c12	5.98%	
COc1ccc([C@@H]2c3cc4c(cc3C[C@H](C)C2C)OCO4)cc1OC (stereo not given in full)	-2.15%	
C[C@H]1CCC2(OC1)O[C@H]1C[C@H]3[C@@H]4CC(=O)[C@]5(O)C[C@H](O)CC[C@@]5(C)[C@H]4CC[C@@]3(C)[C@H]1[C@H]2C (stereo not given in full)	-2.14%	
C/C1=C/[C@@H](C)[C@H](O)C/C=C/CC/C=C/C(=O)O[C@@H]1[C@H](C)C(=O)CCCC1CC(=O)NC(=O)C1	2.94%	
C=C1C[C@H]2O[C@@H]3[C@@H]4[C@H](CC[C@@](C)(O)[C@@H]42)[C@H](C)COC3(C)[C@@H](OC(=O)CCCCCCC)CC1=O (stereo not given in full)	4.91%	
